Outcome data for 4 molecules are collected here from PubChem BioAssay AID720690 (Broad Institute, 2013).

Entries with a potency or affinity are not part of this list. Activity calls are given as the source filed them.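 How the source made its calls: active means every repeat run showing a signal drop whose fitted half-maximal concentration is at most twice the top tested concentration; inconclusive means repeat runs disagree, or flat partial drop, or poor fit; inactive means the rest.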

This assay is described as follows: general mammalian cell viability loss – activator set, cherry-pick, cytotoxicity control for miR-122 modulator project, dose response (AID 720690). To be noted: HEK293T viability, CellTiter-Glo luminescence, 48 h; series mostly up to 26 µM. On the technique in general: In ATP-based viability assays light output follows the ATP content of the culture.
Regarding `Cc1cc(C)cc(NC(=O)Nc2ccc3c(c2)C(=O)N(C)[C@@H]2CC[C@H](CC(=O)O)O[C@@H]2CO3)c1`, the outcome was inactive.
As to `CN(C[C@@H]1[C@@H](c2ccccc2)[C@H](CO)N1C(=O)C1CCC1)C(=O)c1ccccn1`, the result was inactive.
Take `CN1C(=O)c2cc(NC(=O)c3ccno3)ccc2OC[C@H]2O[C@@H](CC(=O)NCC3CC3)CC[C@@H]21`: the molecule was classed as inactive.
In the case of `COc1cccc(CNC(=O)C[C@@H]2CC[C@@H]3[C@H](COc4ccc(NC(C)=O)cc4C(=O)N3C)O2)c1`, the result was inactive.
